Each structure is given as a SMILES string. About 4,000 (25%) of roughly 16,000 compounds were called active. Another 26% or so got no clear call; they are omitted. A selection follows. A number with no mark means an inactive call. The call rests on the fitted dose curve; in most records, active means well fitted curve in the direction sought with a large enough effect; inconclusive means small, poorly fitted or top-dose-only effect, or effect the other way; inactive means no such curve, though single readings can be large or run the other way.
On the % scale 0 is the no-effect control and ±100 the full control effect.

Chain of Cytochrome P450 2C9 (Homo sapiens) (P11712 whole entry, looked up): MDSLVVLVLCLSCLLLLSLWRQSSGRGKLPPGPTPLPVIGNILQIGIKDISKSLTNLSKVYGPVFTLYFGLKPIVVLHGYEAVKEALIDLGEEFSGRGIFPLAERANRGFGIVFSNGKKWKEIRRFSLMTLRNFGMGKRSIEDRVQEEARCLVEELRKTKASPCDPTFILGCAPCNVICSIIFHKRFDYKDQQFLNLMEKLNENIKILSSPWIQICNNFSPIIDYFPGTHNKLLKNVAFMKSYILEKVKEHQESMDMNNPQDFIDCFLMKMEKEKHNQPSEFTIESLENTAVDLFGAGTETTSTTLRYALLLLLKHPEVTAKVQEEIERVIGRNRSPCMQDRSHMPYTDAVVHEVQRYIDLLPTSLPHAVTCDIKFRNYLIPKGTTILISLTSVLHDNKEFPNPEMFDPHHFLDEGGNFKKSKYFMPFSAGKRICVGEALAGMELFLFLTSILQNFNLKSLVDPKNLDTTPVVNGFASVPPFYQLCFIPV

This experiment addresses Cytochrome P450 2C9 (Homo sapiens) (UniProt P11712). In words: Cytochrome panel assay with activity outcomes. Conditions: recombinant CYP, pro-luciferin dealkylation, luminescence, p450-cyp2c9; series mostly up to 57.1 µM; activity, negative = inhibition: at the top concentration.
As for `COc1cc2c(c(O)c1OC)C(=O)C(OC)CCC2` (stereo not given), the “activity, negative = inhibition” value was 18.1%.

As to `CN(Cc1ccco1)c1ncncc1-c1ccccc1C(F)(F)F`, the activity, negative = inhibition was -7.74% [at 2.29 µM].

In the case of `c1ccc(-c2ccc(N3CC4(CCNCC4)C3)cc2)cc1`, the “activity, negative = inhibition” value is -19.5%.

Take `CCCN(C(=S)Nc1ccccc1)C1CCS(=O)(=O)C1` (stereo not given): the “activity, negative = inhibition” value was -18%.

With `O=C1CN(c2nc(-c3ccccc3)c3cc(Br)ccc3n2)c2ccccc2N1`, the “activity, negative = inhibition” value is -13.7%.

With `Cc1nc2c(C(=O)N3CCOCC3)cnn2c(C)c1Cc1ccc(Cl)cc1`, the concentration at half-maximal activity (AC50) is 7.94 µM (active).

Take `O=C(/C=C\c1ccc(O)c(O)c1)O[C@@H](Cc1ccc(O)c(O)c1)C(=O)O`: the “activity, negative = inhibition” value is -21.8%.

In the case of `CN(C)CN1C(=O)S/C(=C2/C(=O)N(CN(C)C)c3ccccc32)C1=O`, the activity, negative = inhibition is -9.33% [at 11.4 µM].

As for `NC(=O)Nn1c(CCC(=O)O)ccc1-c1ccc(F)cc1`, the “activity, negative = inhibition” value was -5.74%.

As for `CCC1CCc2c(c3ccccc3[nH]c2=O)O1` (stereo not given), the “activity, negative = inhibition” value is -24.7%.

For `O=C(NNC(=S)NCc1ccco1)c1ccc(Cl)s1`, the AC50 is 4.47 µM (active).

For the molecule `COCCNc1nc(-c2ccccc2Cl)nc2ccccc12`, the activity, negative = inhibition is 0.695% [at 2.29 µM].

With `COC(=O)N1CCC2(CCN(Cc3cc(C(F)(F)F)cc(C(F)(F)F)c3)CC2)CC1`, the “activity, negative = inhibition” value is -4.53%.

`Cc1cc(NC(=O)c2c([N+](=O)[O-])c(C)nn2C)no1`: the “activity, negative = inhibition” value is 9.1%.

Consider `COc1ccccc1CCn1c(=O)c(-c2cn(C)c3ccccc23)nc2cncnc21`, for which the AC50 is 0.316 µM (active).

In the case of `COc1ccccc1NC(=O)CN1CCN(c2ccccc2F)CC1`, the concentration at half-maximal activity (AC50) was 5.01 µM (active).

Regarding `Cc1ccc(-c2nc3ccccc3s2)cc1NC(=S)NC(=O)c1ccccc1`, the AC50 was 3.55 µM (active).

For the molecule `CCOc1ccc(/C(O)=C2/C(=O)C(=O)N(CCCn3ccnc3)C2c2cccs2)cc1Cl` (stereo not given), the concentration at half-maximal activity (AC50) (as a rule, the concentration giving half of the maximal activity seen) is 5.01 µM (active).

As for `COc1ccccc1CN1CCCC2(CCN(C(=O)c3cnccn3)CC2)C1`, the “activity, negative = inhibition” value is 13.5%.

With `CCOC(=O)c1oc2ccccc2c1NC(=O)c1cc(OC)cc(OC)c1`, the half-maximal activity concentration (AC50) is 14.1 µM (active).

`Brc1cc2c(cc1/C=N/Nc1nc(N3CCCC3)nc(N3CCOCC3)n1)OCO2`: the concentration at half-maximal activity (AC50) was 7.08 µM (active).

Regarding `O=C(Nc1cccc(F)c1)N1CCC2(CC1)CCN(C(=O)c1ccco1)CC2`, the “activity, negative = inhibition” value is -25.9%.

`COc1ccc(NC(=O)N2CC3(CCN(C(=O)c4ccc(OC)cc4)CC3)C2)cc1`: the “activity, negative = inhibition” value was 9.75%.

For `O=P(Cc1cc[n+]([O-])cc1)(c1ccccc1)c1ccccc1`, the “activity, negative = inhibition” value is -6.5%.

On to `CCOc1cccc2cc(C(N)=O)c(=NCc3ccccc3)oc12`, for which the “activity, negative = inhibition” value is -15.9%.

For `O=C(NC1CCCCC1)C(c1cccs1)N(Cc1cccs1)C(=O)c1ccco1` (stereo not given), the AC50 is 8.91 µM (active).

`Cc1ccc(-c2cc(C(=O)NCc3ccco3)c3ccccc3n2)s1`: the AC50 is 3.98 µM (active).

Regarding `O=C(NCCO[N+](=O)[O-])c1cccnc1`, the concentration at half-maximal activity (AC50) was 2 µM (active).

In the case of `CCCC1(C(=O)OC)C=C2C(=C(C)C(=O)C2C)CN1` (stereo not given), the “activity, negative = inhibition” value was -6.7%.

Regarding `CC(C)(C)C(=O)N1CCC(O)(CS(=O)(=O)Cc2ccc(Cl)cc2)CC1`, the “activity, negative = inhibition” value is -1.37%.

On to `Cc1ccc(C(=O)Nc2cc(Cl)ccc2OC(=O)c2ccc(C)cc2)cc1`, for which the AC50 was 14.1 µM (active).

As to `C/C(=N\NC(=O)Cc1ccc(Cl)cc1)c1ccccn1`, the AC50 was 14.1 µM (active).

`Cc1cc(NC(=O)COC(=O)c2ccc(S(=O)(=O)N3CCCc4ccccc43)cc2)no1`: the AC50 is 3.55 µM (active).

Consider `Cc1nn(C(=O)c2cccnc2)c(C)c1Sc1ccc(Br)cc1`, for which the concentration at half-maximal activity (AC50) was 10 µM (active).

Take `O=C1NC(=O)C(c2ccccc2[N+](=O)[O-])=C1Nc1ccc(O)c(Cl)c1`: the “activity, negative = inhibition” value is -11.5%.

For `CCOC(=O)c1[nH]c(COC(=O)CCOc2ccccc2OC)c(C(=O)OCC)c1C`, the AC50 is 4.47 µM (active).

For the molecule `c1ccc(-c2ccc(N3CCCC4(CCNCC4)C3)cc2)cc1`, the AC50 was 25.1 µM (active).

Turning to `COc1ncc2ncc(=O)n(Cc3ccc(F)cc3)c2n1`, the “activity, negative = inhibition” value is -8.06%.

In the case of `C[C@@]12C=CC(=O)C=C1CC[C@@H]1[C@@H]2[C@H](O)C[C@]2(C)[C@@H]1CC[C@]2(O)C(=O)CO`, the “activity, negative = inhibition” value is 21.5% [at 25.6 µM].

`N#[N+]c1ccc(Nc2ccccc2)cc1`: the activity, negative = inhibition is 5.95% [at 11.4 µM].

For the molecule `O=C(Nc1c[nH]c(=O)[nH]c1=O)Oc1ccccc1`, the activity, negative = inhibition is 1.86% [at 11.4 µM].

As to `O=C(Nc1ccccc1)N1CCCC2(CCN(C(=O)c3csnn3)CC2)C1`, the “activity, negative = inhibition” value is -12.1%.

For the molecule `COc1ccc(C(=O)c2ccc(OC)c(OC)c2)cc1OC`, the AC50 is 11.2 µM (active).

As to `COc1cc2nc(N(C)CCCNC(=O)[C@@H]3CCCO3)nc(N)c2cc1OC`, the activity, negative = inhibition is -16.9% [at 25.6 µM].

With `Cc1cc(NC(=O)c2cc(C(C)C)on2)no1`, the “activity, negative = inhibition” value was -17.2%.

The values above are taken from PubChem BioAssay AID1851 (National Center for Advancing Translational Sciences (NCATS), 2009).
